Results on one compound are retold here after the supplement of paper PMC6411743.

± gives the standard deviation of the averaged measurements. Of roughly 5,400 targets only a part is listed; those with the largest changes were picked by preference.

For this test, the target named is T1, UniProt Q13188|Q13188-2.
T1 sequence (whole entry): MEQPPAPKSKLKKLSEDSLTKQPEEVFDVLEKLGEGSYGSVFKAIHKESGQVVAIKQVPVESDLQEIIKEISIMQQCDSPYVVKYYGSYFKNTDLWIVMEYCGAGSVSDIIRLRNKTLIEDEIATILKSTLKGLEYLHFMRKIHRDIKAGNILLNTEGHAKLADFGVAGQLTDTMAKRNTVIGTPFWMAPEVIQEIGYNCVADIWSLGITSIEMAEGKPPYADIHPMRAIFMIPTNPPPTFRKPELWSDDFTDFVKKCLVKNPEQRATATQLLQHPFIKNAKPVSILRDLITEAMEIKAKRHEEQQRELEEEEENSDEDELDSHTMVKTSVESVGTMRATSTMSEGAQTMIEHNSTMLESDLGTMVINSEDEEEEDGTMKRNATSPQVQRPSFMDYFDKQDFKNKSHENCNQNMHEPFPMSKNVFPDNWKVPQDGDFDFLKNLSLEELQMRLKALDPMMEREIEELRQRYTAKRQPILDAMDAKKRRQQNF
Nature of the test: NP40-soluble protein abundance relative to vehicle (solubility fold change) (ratio); higher = more soluble protein in presence of GTP. The protocol:
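Solubility proteome profiling in Jurkat crude lysate. Lysate was treated with Mg-GTP (0.1-10 mM) for 10 min at room temperature and 3 min at 37 °C, then solubilised with 0.8% NP40 and benzonase, followed by ultracentrifugation. Proteins were quantified by TMT10 LC-MS/MS; the value is the NP40-soluble abundance relative to the NP40-processed vehicle, from 3 independent experiments.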

As to `Nc1nc2c(ncn2[C@@H]2O[C@H](COP(=O)(O)OP(=O)(O)OP(=O)(O)O)[C@@H](O)[C@H]2O)c(=O)[nH]1` [guanosine triphosphate], the NP40-soluble protein abundance is, setting by setting: (concentration: 0.1mM) 0.978 ± 0.064; (concentration: 0.5mM) 0.985 ± 0.036; (concentration: 1mM) 0.98 ± 0.057; (concentration: 2mM) 0.982 ± 0.048; (concentration: 4mM) 0.96 ± 0.049; (concentration: 6mM) 0.948 ± 0.052. Also, the NP40-soluble protein abundance by setting is: (concentration: 8mM) 0.972 ± 0.071; (concentration: 10mM) 0.973 ± 0.088.
